This is an account of results in publication PMC5540273 (PLoS ONE, 2017).

Conditions in all cases: concentration: 1 μM, replicates: in singlicate; n = 1
The subject of test [1] is TYK2(JH2domain-pseudokinase).
For test [2], the system named is TYRO3.
For test [3], the system named is ULK1.
Test [4] has as its system ULK2.
Test [5] relates to ULK3.
Test [6] concerns T1, VEGFR2.
T1 construct: gene KDR

In test [7] the test system is T2, VPS34.
T2 construct: gene PIK3C3

The subject of test [8] is VRK2.
Test [9] concerns WEE1.
The subject of test [10] is WEE2.
For test [11], the system named is WNK1.
In test [12] the test system is WNK2.
In test [13] the test system is WNK3.
For test [14], the system named is WNK4.
The subject of test [15] is T3, YANK1.
T3 construct: gene STK32A

Test [16] deals with T4, YANK2.
T4 construct: gene STK32B

In test [17] the test system is T5, YANK3.
T5 construct: gene STK32C

The test system of test [18] is T6, YES.
T6 construct: gene YES1

Test [19] deals with T7, YSK1.
T7 construct: gene STK25

Test [20] has as its system T8, YSK4.
T8 construct: gene MAP3K19
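Note: KINOMEscan kinase panel screen.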

For `Cc1ccc(NC(=O)c2cccc(N3CCCCC3)c2)cc1-c1ccc(C(=O)NCC2CC2)cc1` [GSK1917008], the “%Inh” value was 0% in test [1]; 0% in [2]; 37% in test [3]; 13% in test [4]; 18% in test [5]; 6% in test [6]. Besides, the “%Inh” value in [7] is given as 0%; in test [8], 0%; in test [9] it was 0%; in test [10], 18%; in test [11], 13%; in test [12], 0%. The “%Inh” value in [13] was 2%; in test [14], 10%; in test [15], 9%; in [16], 11%; in [17] it was 22%; in [18], 10%. Moreover, the figures for the “%Inh” value in [19] and in test [20] were 12% and 35%, respectively.
As to `CN(C)c1ncnc2nc[nH]c12` [SKF-31736], the “%Inh” value in test [1] is on record as 26%; in [2] it was 0%; in test [3] it was 14%; in test [4], 42%; in test [5], 21%; in test [6], 5%. Further, the “%Inh” value in [7] was found to be 47%; in [8], 38%; in test [9] it was 0%; in test [10] it was 0%; in [11], 15%; in test [12], 0%. Besides, the “%Inh” value in test [13] was 10%; in [14] it was 13%; in test [15] it was 0%; in test [16] it was 0%; in [17], 0%; in [18] it was 0%. Moreover, the “%Inh” value in test [19] came to 0%; in [20], 10%.
On to `COc1cc(Nc2ccnc3cc(-c4ccncc4)ccc23)cc(OC)c1OC.Cl` [GW494610], for which the “%Inh” value in test [1] stood at 18%; in test [2], 89%; in test [3], 100%; in test [4], 0%; in test [5] it was 15%; in test [6] it was 0%. The “%Inh” value in [7] amounted to 0%; in test [8] it was 19%; in [9] it was 0%; in [10], 18%; in test [11], 22%; in test [12], 4%. In addition, the “%Inh” value in test [13] turned out to be 16%; in test [14], 19%; in [15] it was 2%; in test [16] it was 32%; in test [17], 9%; in [18], 76%. Also, the “%Inh” value stood at 0% in test [19] and 98.5% in test [20].
For the compound `NCCC(NC(=O)c1cc(Br)c(-c2ccnc3[nH]ccc23)s1)c1ccccc1.O=C(O)C(F)(F)F.O=C(O)C(F)(F)F` (centres unmarked) [GSK1307810], the “%Inh” value in [1] is 7%; in [2], 0%; in test [3] it was 30%; in test [4], 8%; in test [5], 16%; in test [6] it was 55%. Further, the “%Inh” value is 25% in test [7]; 23% in [8]; 4% in test [9]; 0% in test [10]; 0% in test [11]; 0% in [12]. The “%Inh” value was found to be 24% in test [13]; 37% in test [14]; 10% in [15]; 0% in test [16]; 18% in test [17]; 14% in [18]. The “%Inh” value came out at 4% in test [19] and 97.3% in [20].
Consider `N#CC1(c2cccc(C(=O)Nc3cccc(Oc4ccc5nc(NC(=O)C6CC6)sc5n4)c3)c2)CC1`, for which the “%Inh” value in test [1] came out at 0%; in [2], 53%; in test [3] it was 0%; in test [4] it was 0%; in [5] it was 0%; in test [6], 99.7%. The “%Inh” value came out at 0% in test [7]; 19% in [8]; 0% in test [9]; 5% in test [10]; 6% in test [11]; 0% in [12]. The “%Inh” value in [13] was found to be 0%; in [14], 0%; in [15], 0%; in test [16], 9%; in [17], 0%; in test [18] it was 98.7%. In addition, the results for the “%Inh” value in test [19] and in [20] were 37% and 98.9%, respectively.
Take `COc1ccc(NC(=O)c2ccoc2)cc1-c1ccc(C(=O)NCC2CC2)cc1` [GW810437]: the “%Inh” value was found to be 34% in test [1]; 12% in [2]; 34% in test [3]; 28% in [4]; 41% in [5]; 0% in test [6]. In addition, the “%Inh” value in test [7] came to 11%; in test [8] it was 0%; in test [9], 7%; in [10], 13%; in test [11] it was 9%; in test [12], 0%. Moreover, the “%Inh” value in test [13] is 12%; in [14], 0%; in [15], 0%; in test [16] it was 13%; in [17] it was 12%; in test [18], 0%. For the same compound, the “%Inh” value came to 0% in test [19] and 34% in [20].
In the case of `CN(C)CCNS(=O)(=O)c1ccc(-c2ccnc3[nH]ccc23)cc1` [GSK977620], the “%Inh” value was 26% in [1]; 3% in test [2]; 73% in [3]; 0% in test [4]; 27% in [5]; 0% in test [6]. For the same compound, the “%Inh” value in [7] came out at 57%; in [8], 0%; in [9], 35%; in test [10], 0%; in test [11], 0%; in [12] it was 0%. Moreover, the “%Inh” value in test [13] is reported as 0%; in [14], 0%; in test [15], 21%; in test [16] it was 0%; in [17] it was 27%; in test [18], 16%. The “%Inh” value is on record as 78% in [19] and 88% in [20].
In the case of `Cc1cccc(Nc2nc(NCCN)ncc2C(N)=O)c1` [GSK1292139], the “%Inh” value was found to be 95.8% in test [1]; 0% in test [2]; 64% in test [3]; 78% in [4]; 41% in test [5]; 3% in test [6]. Also, the “%Inh” value is on record as 0% in test [7]; 18% in [8]; 0% in test [9]; 26% in test [10]; 7% in test [11]; 0% in test [12]. Further, the “%Inh” value in [13] was 31%; in [14], 15%; in test [15], 9%; in test [16] it was 0%; in [17] it was 0%; in test [18], 6%. Further, the “%Inh” value worked out at 31% in test [19] and 88% in test [20].
On to `Cn1cc(-c2cnc(N)c3c(-c4ccc5c(c4)CCN5C(=O)Cc4ccccc4)csc23)cn1` [GSK2593074], for which the “%Inh” value in test [1] was 0%; in [2] it was 63%; in [3], 0%; in [4] it was 0%; in [5], 0%; in test [6] it was 65%. Also, the “%Inh” value is listed as 0% in [7]; 0% in test [8]; 3% in test [9]; 5% in test [10]; 0% in test [11]; 0% in [12]. Moreover, the “%Inh” value is 0% in [13]; 0% in test [14]; 0% in test [15]; 0% in test [16]; 0% in test [17]; 55% in [18]. The “%Inh” value in test [19] came out at 6%; in test [20] it was 43%.
Regarding `CCn1c(-c2nonc2N)nc2c(-c3ccccc3)ncc(OCCCN)c21.O=C(O)C(F)(F)F.O=C(O)C(F)(F)F` [GSK260205], the “%Inh” value is listed as 95.2% in test [1]; 0% in test [2]; 9% in [3]; 0% in test [4]; 4% in test [5]; 21% in [6]. In addition, the “%Inh” value in test [7] came out at 0%; in [8] it was 28%; in test [9], 2%; in test [10] it was 8%; in test [11], 22%; in test [12] it was 14%. For the same compound, the “%Inh” value is reported as 32% in test [13]; 15% in test [14]; 99.4% in [15]; 87% in test [16]; 50% in test [17]; 28% in test [18]. Moreover, the results for the “%Inh” value in test [19] and in test [20] were 23% and 99.6%, respectively.
